Measured values published in PubChem BioAssay (Tox21).
Values joined by “and” are separate entries in the source; they are usually repeats but may differ in a detail not shown here. Equal entries are not always repeated. Results filed as inconclusive are left out. Active and inactive are the calls of the source. Unless noted, the call rests on the fitted dose curve; in most records, active means well fitted curve in the direction sought with a large enough effect in the repeat runs; inconclusive means weak or mixed curves; inactive means no such curve, though single readings can be large; an effect the other way counts as inactive or inconclusive.

How the values were obtained:
[1] = qHTS assay to identify small molecule antagonists of the glucocorticoid receptor (GR) signaling pathway - cell viability counter screen (AID 720693); details: GR-bla HeLa viability, CellTiter-Glo luminescence, 18 h, with 5 nM dexamethasone present; series mostly up to 58.5 µM; further: nearly all actives have a fitted effect of over 55% in size
[2] = qHTS assay for identifying genotoxic compounds that show differential cytotoxicity against isogenic chicken DT40 cell lines with known DNA damage response pathways - wild type cell line (AID 743012); details: DT40 wild type chicken cells viability, CellTiter-Glo, 40 h; series mostly up to 68.4 µM; further: nearly all actives have a fitted effect of over 60% in size; further: potency means the concentration at half of the fitted maximal effect
How it was run: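 Luminescent ATP viability signal (CellTiter-Glo, 30 min RT) recorded after wild type DT40 cells were incubated with compounds for 40 h at 37 C/5% CO2.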

[3] = qHTS assay for identifying genotoxic compounds that show differential cytotoxicity against isogenic chicken DT40 cell lines with known DNA damage response pathways - Rev3 mutant cell line (AID 743014); details: chicken DT40 Rev3-/- viability, CellTiter-Glo, 40 h; series mostly up to 68.4 µM; further: nearly all actives have a fitted effect of over 55% in size; further: potency means the concentration at half of the fitted maximal effect
[4] = qHTS assay for identifying genotoxic compounds that show differential cytotoxicity against isogenic chicken DT40 cell lines with known DNA damage response pathways - Rad54/Ku70 mutant cell line (AID 743015); details: DT40 Rad54/Ku70 mutant viability, CellTiter-Glo, 40 h; series mostly up to 66.8 µM; further: nearly all actives have a fitted effect of over 60% in size; further: potency means the concentration at half of the fitted maximal effect
[5] = qHTS assay to identify small molecule antagonists of the androgen receptor (AR) signaling pathway - cell viability counter screen (AID 743033; further: nearly all actives have a fitted effect of over 45% in size; further: potency means the concentration at half of the fitted maximal effect); details: AR-bla HEK293 viability, CellTiter-Glo luminescence, 16 h; series mostly up to 58.5 µM
[6] = target: Androgen receptor (Homo sapiens) (UniProt P10275); assay: qHTS assay to identify small molecule antagonists of the androgen receptor (AR) signaling pathway (AID 743035; active means well fitted inhibition curve with a large enough effect in the signal ratio in the repeat runs, not every such curve was filed as active; the % refers to the signal ratio; further: potency means the concentration at half of the fitted maximal effect); details: HEK293 AR-UAS-bla, R1881-stimulated, beta-lactamase FRET, 16 h; series mostly up to 58.5 µM
How it was run: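 Quantitative HTS of the Tox21 10K library used HEK293 AR-UAS-bla cells stimulated with R1881 alongside compound for 16 h at 37C, followed by beta-lactamase FRET detection (LiveBLAzer B/G, 2 h, RT).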

[7] = target: Androgen receptor (Homo sapiens) (UniProt P10275); assay: qHTS assay to identify small molecule agonists of the androgen receptor (AR) signaling pathway (AID 743036; active means well fitted activation curve with a large enough effect in the signal ratio in the repeat runs, with a control signal flat, not every such curve was filed as active; the % refers to the signal ratio); details: HEK293 AR-UAS-bla GripTite, beta-lactamase FRET ratio, 16 h; series mostly up to 62.4 µM
How it was run: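 Beta-lactamase under UAS control, stably integrated in HEK293 GripTite cells, reports receptor activation. After 16 h compound treatment, cells received FRET substrate for 2 h at room temperature before fluorescence reading.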

[8] = target: Androgen receptor (Homo sapiens) (UniProt P10275); assay: qHTS assay to identify small molecule agonists of the androgen receptor (AR) signaling pathway using the MDA cell line (AID 743040; further: nearly all actives have a fitted effect of over 20% in size); details: MDA-kb2 AR-luc cells, MMTV luciferase, 16 h; series mostly up to 70.3 µM
How it was run: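 Luciferase agonist assay: 16 h compound exposure at 37C without CO2 in MDA-kb2 AR-luc cells, whose MMTV promoter responds to both AR and GR. Luminescence measured after 30 min room-temperature incubation with ONE-Glo.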

[9] = qHTS assay to identify small molecule antagonists of the androgen receptor (AR) signaling pathway using the MDA cell line - cell viability counter screen (AID 743041; further: nearly all actives have a fitted effect of over 45% in size; further: potency means the concentration at half of the fitted maximal effect); details: MDA-kb2 viability, CellTiter-Fluor, 16 h, cells co-treated with R1881 androgen agonist; series mostly up to 70.3 µM
How it was run: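 Viability read by CellTiter-Fluor fluorescence in the same wells as the antagonist screen, added after 15.5 h of a 16 h, 37C exposure. Human breast carcinoma MDA-kb2 AR-luc cells, compounds co-dosed with agonist R1881.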

[10] = target: Androgen receptor (Homo sapiens) (UniProt P10275); assay: qHTS assay to identify small molecule antagonists of the androgen receptor (AR) signaling pathway using the MDA cell line (AID 743042; further: nearly all actives have a fitted effect of over 55% in size; further: potency means the concentration at half of the fitted maximal effect); details: MDA-kb2 AR-luc, MMTV luciferase, R1881 antagonist, 16 h; series mostly up to 70.3 µM
How it was run: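 Antagonist mode: compounds plus R1881 agonist added to MDA-kb2 AR-luc cells, incubated 16 h at 37C. Luciferase reporter luminescence quantified, with multiplexed CellTiter-Fluor readout for cell viability.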

Measured: Potency

Androgen receptor (Homo sapiens), sequence (P10275 whole entry, looked up): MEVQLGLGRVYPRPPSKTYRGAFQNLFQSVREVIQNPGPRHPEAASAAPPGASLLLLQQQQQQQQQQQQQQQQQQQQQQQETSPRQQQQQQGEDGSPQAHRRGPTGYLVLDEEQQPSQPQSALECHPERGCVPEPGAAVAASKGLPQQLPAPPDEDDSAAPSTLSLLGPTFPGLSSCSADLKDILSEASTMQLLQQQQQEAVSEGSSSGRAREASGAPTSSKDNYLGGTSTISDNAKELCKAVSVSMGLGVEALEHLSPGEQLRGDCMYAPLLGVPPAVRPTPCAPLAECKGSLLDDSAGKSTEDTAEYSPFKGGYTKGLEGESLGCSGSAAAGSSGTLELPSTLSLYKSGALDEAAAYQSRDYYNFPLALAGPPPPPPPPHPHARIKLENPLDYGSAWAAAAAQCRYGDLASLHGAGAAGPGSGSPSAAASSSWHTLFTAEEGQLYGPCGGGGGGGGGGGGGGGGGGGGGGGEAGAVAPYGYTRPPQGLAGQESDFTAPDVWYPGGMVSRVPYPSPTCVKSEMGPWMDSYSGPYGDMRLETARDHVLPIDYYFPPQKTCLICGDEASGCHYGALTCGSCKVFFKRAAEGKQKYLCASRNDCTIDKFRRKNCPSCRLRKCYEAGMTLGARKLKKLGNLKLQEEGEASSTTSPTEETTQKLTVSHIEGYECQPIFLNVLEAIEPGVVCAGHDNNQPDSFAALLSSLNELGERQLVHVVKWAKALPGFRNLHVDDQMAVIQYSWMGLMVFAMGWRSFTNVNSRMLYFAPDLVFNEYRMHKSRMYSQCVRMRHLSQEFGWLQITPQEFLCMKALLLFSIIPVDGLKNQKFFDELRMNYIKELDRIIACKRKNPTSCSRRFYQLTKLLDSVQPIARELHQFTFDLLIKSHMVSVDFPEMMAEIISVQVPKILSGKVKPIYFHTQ

CCCCCCCCCc1ccc(OCCOCCO)cc1
inactive: [1] | [7] | [8]
active: [2] 2.37 µM and 909 nM | [3] 3.76 µM and 1.81 µM | [4] 3.76 µM and 1.81 µM | [5] 13.4 µM and 8.17 µM | [6] 5.35 µM and 4.6 µM | [9] 11.1 µM and 5.11 µM | [10] 4.73 µM and 1.44 µM

NC(=O)C(c1ccccc1)(c1ccccc1)[C@@H]1CCN(CCc2ccc3c(c2)CCO3)C1
inactive: [1] | [5]
active: [2] 11.9 µM | [3] 18.8 µM | [4] 23.7 µM

CCCCCCCCO[C@@H]1O[C@H](CO)[C@@H](O)[C@H](O)[C@H]1O
inactive: [1] | [2] | [3] | [4] | [5] | [9]

CC[N+]1(CC)CCC(=C(c2ccccc2)c2ccccc2)C1C (stereo unspecified)
active: [2] 8.41 µM | [3] 16.8 µM | [4] 13.3 µM
inactive: [1] | [5]

COC(=O)c1ccc(I)cc1S(=O)(=O)NC(=O)Nc1nc(C)nc(OC)n1
inactive: [1] | [2] | [3] | [4] | [5] | [9]

CCOC(=O)C(F)(F)F
inactive: [1] | [2] | [4] | [5] | [9]
active: [3] 34.4 µM

O=C1[C@H]2CCCC[C@H]2C(=O)N1CCCCN1CCN(c2nsc3ccccc23)CC1
inactive: [1]
active: [2] 6.68 µM | [3] 5.96 µM | [4] 5.96 µM

CC(COCCO)OCCO (stereo unspecified)
inactive: all assays above

Nc1ccc(N)c2c1C(=O)c1ccccc1C2=O
active: [2] 17.2 µM | [3] 27.3 µM | [4] 7.7 µM
not listed: [6] | [9]
inactive: all other assays above

O=P(O)(OCc1ccccc1)OCc1ccccc1
inactive: [1] | [2] | [3] | [4] | [5] | [9]

CCOC(=O)COC(=O)c1cc(Oc2ccc(C(F)(F)F)cc2Cl)ccc1[N+](=O)[O-]
active: [2] 21.7 µM | [3] 12.2 µM | [4] 19.3 µM
not listed: [6]
inactive: all other assays above

CCOC(=O)c1cccnc1
inactive: [1] | [2] | [3] | [4] | [5] | [9]
